Values joined by “and” are separate entries in the source; they are usually repeats but may differ in a detail not shown here. Identical values can stand only once. In all, about 5,500 compounds went through this assay and about 2,000 (36%) were called active. Inconclusive results (about 18%) are left out. Cut-off read from the data, not from the text of the source: active = normalized growth mostly below about 0.91 (no sharp cut-off); inconclusive = no clear call, values can overlap the other calls; inactive = mostly above about 0.92. This is one part of the list.
Experiment: chemical genetic growth profiling, strain panel (AID 1159580);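 note: tested at 20 µM; growth read once vehicle control cultures reached saturation at 30 °C; 1 = growth at the plate median or of vehicle wells; lower values mean less growth of the strain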
Conditions: S. cerevisiae deletion strains, growth OD

Measured: normalized growth

CCCn1c(=O)c2[nH]c(C3CCCC3)nc2n(CCC)c1=O
inactive: locus YAL013W, strain DEP1, active compounds read low 0.992 | locus YAL021C, strain ccr4, active compounds read low 1.01 | locus YAL026C, strain drs2, active compounds read low 0.984 | locus YAL030W, strain snc1, active compounds read low 0.973 | locus YAL040C, strain CLN3, active compounds read low 0.995 | locus YBL061C, strain skt5, active compounds read low 0.989 | locus YBR009C, strain hhf1, active compounds read low 0.969 | locus YBR021W, strain FUR4, active compounds read low 1.01 | locus YBR023C, strain chs3, active compounds read low 0.986 | locus YBR171W, strain sec66, active compounds read low 0.976 | locus YBR229C, strain ROT2, active compounds read low 0.992 | locus YBR231C, strain swc5, active compounds read low 0.984 | locus YBR279W, strain paf1, active compounds read low 1 | locus YCL011C, strain gbp2, active compounds read low 0.986 | locus YCL016C, strain dcc1, active compounds read low 0.98 | locus YCL029C, strain bik1, active compounds read low 0.959 | locus YCL061C, strain MRC1 (second series), active compounds read low 0.999 | locus YCL061C, strain MRC1, active compounds read low 0.977 | locus YCL069W, strain vba3, active compounds read low 0.98 | locus YCR088W, strain abp1, active compounds read low 0.983 | locus YDL005C, strain med2, active compounds read low 0.992 | locus YDL035C, strain GPR1, active compounds read low 0.981 | locus YDL040C, strain nat1, active compounds read low 0.984 | locus YDL074C, strain BRE1, active compounds read low 0.973 | locus YDL101C, strain DUN1, active compounds read low 0.992 | locus YDL134C, strain PPH21, active compounds read low 0.993 | locus YDL185W, strain tfp1, active compounds read low 0.926 | locus YDL192W, strain arf1, active compounds read low 0.977 | locus YDR001C, strain nth1, active compounds read low 0.986 | locus YDR069C, strain doa4, active compounds read low 0.976 | locus YDR101C, strain arx1, active compounds read low 0.976 | locus YDR137W, strain rgp1, active compounds read low 0.954 | locus YDR150W, strain NUM1, active compounds read low 0.968 | locus YDR159W, strain sac3, active compounds read low 0.968 | locus YDR162C, strain NBP2, active compounds read low 0.998 | locus YDR195W, strain ref2 0.947 | locus YDR297W, strain sur2, active compounds read low 0.99 | locus YDR318W, strain mcm21, active compounds read low 0.964 | locus YDR334W, strain swr1, active compounds read low 0.988 | locus YDR335W, strain msn5, active compounds read low 0.987 | locus YDR363W, strain ESC2, active compounds read low 1.01 | locus YDR388W, active compounds read low 0.96 | locus YDR392W, strain spt3, active compounds read low 0.839 | locus YDR502C, strain sam2, active compounds read low 0.98 | locus YEL003W, strain gim4, active compounds read low 0.985 | locus YEL037C, strain rad23, active compounds read low 0.991 | locus YEL061C, strain CIN8 (second series), active compounds read low 0.987 | locus YEL061C, strain CIN8, active compounds read low 0.994 | locus YER002W, strain NOP16, active compounds read low 1.01 | locus YER015W, strain faa2, active compounds read low 1 | locus YER016W, strain bim1, active compounds read low 0.98 | locus YER110C, active compounds read low 0.949 | locus YER111C, strain swi4, active compounds read low 0.993 | locus YER155C, strain BEM2 (second series), active compounds read low 0.921 | locus YER155C, strain BEM2, active compounds read low 0.995 | locus YER167W, strain BCK2, active compounds read low 0.971 | locus YFR010W, strain ubp6, active compounds read low 0.992 | locus YGL078C, strain dbp3, active compounds read low 0.967 | locus YGL086W, strain mad1, active compounds read low 0.98 | locus YGL167C, strain pmr1, active compounds read low 0.982 | locus YGL173C, strain kem1, active compounds read low 0.983 | locus YGL227W, strain vid30, active compounds read low 0.98 | locus YGL240W, strain doc1, active compounds read low 0.989 | locus YGL248W, strain PDE1, active compounds read low 0.995 | locus YGL253W, strain hxk2, active compounds read low 0.992 | locus YGR078C, strain PAC10, active compounds read low 0.985 and 0.986 | locus YGR135W, strain pre9, active compounds read low 1 | locus YGR229C, strain SMI1, active compounds read low 0.996 and 0.953 | locus YGR252W, strain gcn5, active compounds read low 0.926 | locus YHR013C, strain ard1, active compounds read low 0.928 | locus YHR027C, strain rpn1, active compounds read low 0.988 | locus YHR030C, strain SLT2, active compounds read low 0.984 | locus YHR079C, strain IRE1 (second series), active compounds read low 0.975 | locus YHR094C, strain hxt1, active compounds read low 0.963 | locus YHR129C, strain ARP1, active compounds read low 0.985 | locus YHR142W, strain chs7, active compounds read low 0.988 | locus YHR200W, strain rpn10, active compounds read low 0.963 | locus YIL066C, strain RNR3, active compounds read low 0.972 | locus YIL073C, strain SPO22, active compounds read low 0.914 | locus YIL125W, strain kgd1, active compounds read low 0.985 | locus YIR030C, strain dcg1, active compounds read low 0.977 | locus YJL092W, strain hpr5, active compounds read low 1 | locus YJL095W, strain BCK1 (second series), active compounds read low 0.981 | locus YJL095W, strain BCK1, active compounds read low 0.996 | locus YJL115W, strain asf1, active compounds read low 0.994 | locus YJL129C, strain trk1, active compounds read low 0.943 | locus YJL134W, strain LCB3, active compounds read low 0.979 | locus YJL154C, strain vps35, active compounds read low 0.979 | locus YJL164C, strain tpk1, active compounds read low 0.988 | locus YJL166W, strain qcr8, active compounds read low 0.988 | locus YJL168C, strain set2, active compounds read low 0.971 | locus YJL187C, strain SWE1 (second series), active compounds read low 0.982 | locus YJL187C, strain SWE1, active compounds read low 0.995

Reference: PubChem BioAssay AID1159580 (chemical genetic matrix, 2015)
